Among all 170,000 compounds or so, about 460 (0.27%) were called active.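 The calls were made as follows: active = inhibition above the plate cutoff, the mean inhibition of test wells on that plate plus 3 SD (cut at about 28% in these data); inactive = the rest.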 For the sample, actives were picked, then their nearest neighbours and some compounds at random.
Target: Sphingosine 1-phosphate receptor 3 (Homo sapiens) (UniProt Q99500)
Experiment: inhibition of S1P-stimulated S1P3 activation – cell-based, primary screen (AID 485);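 also: cells challenged with S1P at its EC80 of 0.8 µM; blue over green emission ratio from cleaved BLA substrate after 4 h stimulation; 0% = S1P-stimulated wells and 100% = unstimulated DMSO-only wells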
Details: CHO S1P3 NFAT-BLA reporter, FRET fluorescence, antagonist mode; at 4.98 µM; hits give high values

Chain of Sphingosine 1-phosphate receptor 3 (Homo sapiens) (Q99500 whole entry, looked up): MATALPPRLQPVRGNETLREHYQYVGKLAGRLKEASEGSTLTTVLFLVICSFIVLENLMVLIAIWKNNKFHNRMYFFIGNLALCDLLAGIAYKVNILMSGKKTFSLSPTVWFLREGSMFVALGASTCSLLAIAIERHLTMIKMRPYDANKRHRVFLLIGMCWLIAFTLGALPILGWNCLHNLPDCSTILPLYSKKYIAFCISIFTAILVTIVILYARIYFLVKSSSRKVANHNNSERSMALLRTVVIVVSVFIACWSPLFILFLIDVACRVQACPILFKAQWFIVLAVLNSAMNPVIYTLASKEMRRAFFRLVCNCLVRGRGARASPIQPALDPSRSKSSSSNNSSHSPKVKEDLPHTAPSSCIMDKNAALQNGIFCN

inhibition, active:
CC[C@H]1CN2CCc3cc(OC)c(OC)cc3[C@@H]2C[C@@H]1C[C@H]1NCCc2cc(OC)c(OC)cc21 97.4%

inhibition, inactive:
CCN(CC)CCN(C(=O)c1ccc(N2C(=O)CCC2=O)cc1)c1nc2cc3c(cc2s1)OCO3 -4.37%, OC1CCCN(c2ncnc3c2nnn3Cc2c(F)cccc2Cl)C1 (stereo not drawn) -7.85%, O=C(O)CC12CC3CC(C1)CC(n1ncc(NCc4ccc(F)cc4)c(Cl)c1=O)(C3)C2 -16.8%, Cc1cc(N/N=C/c2ccccc2F)c2ccccc2n1 -3.58%, CCCc1ccc(C(=O)[C@@H]2[C@@H](C(C)=O)N3c4ccc(F)cc4C=C[C@@H]3[C@@]23C(=O)Nc2ccccc23)cc1 3%, CC(C)(C)c1ccc(CCC2OCC(CN3CCOCC3)O2)cc1 (stereo not drawn) 10.3%, COc1ccccc1C1CCN(C(=S)Nc2ccc(Br)cc2)CC1 7.17%, Cc1ccc(NC(=O)Nc2cc(-c3ccccc3)nn2C)cc1Cl 6.92%, N#C/C(=C/c1ccc(-c2ccccc2[N+](=O)[O-])o1)C(=O)NCCN1CCCCC1 -1.3%, CCOc1cc(NS(=O)(=O)c2ccc(OC)cc2)c(OCC)cc1NC(C)=O -10.8%, C[C@@H](NC(=O)OC(C)(C)C)c1nnc(S(=O)(=O)Cc2ccccc2)o1 -3.71%, O=C1c2ccccc2NC(c2ccccn2)N1NS(=O)(=O)c1ccccc1 (stereo not drawn) -20%, O=C(CCNc1n[nH]c(=O)[nH]c1=O)N/N=C\c1ccc(Br)cc1 7.68%, COc1ccc(CCNC2=CC(=O)CC(C)(C)C2)cc1 -7.01%, O=C(N/N=C/c1ccc([N+](=O)[O-])o1)c1cccc(S(=O)(=O)N2CCOCC2)c1 8.39%, CCOC(=O)C1=C(c2ccccc2)NC(=S)NC1c1ccc(Cl)cc1 (stereo not drawn) -1.74%, CC12CN3CCN(CC(C3)/C1=N\NC(=O)c1ccccc1N)C2 -5.45%, COc1ccc(-n2ncc3c(N4CCc5ccccc54)ncnc32)cc1 13.4%, CCc1cc(CNC(=O)CC2C(=O)NCCN2Cc2ccccc2C(F)(F)F)on1 (stereo not drawn) -1.82%, CCC(=O)/C=C1\Sc2ccccc2N1CC 1.3%, COc1ccc(NS(=O)(=O)c2ccc(Oc3c(C#N)cccc3C#N)cc2)cc1 1.93%, COCCn1c(SCC(=O)c2[nH]c(C)c(C(C)=O)c2C)nc2ccccc2c1=O -13.7%, Cc1nn(-c2ccc([N+](=O)[O-])cc2)c(N)c1-c1ccccc1 -7.46%, Cn1c(S(=O)(=O)O)nc2ccccc21 -12.4%, Cc1ccc(CN(C)CC(=O)Nc2cccc([N+](=O)[O-])c2)o1 -19.1%, S=C(NCc1ccco1)Nc1ccc2c(c1)OCCO2 -9.96%, CC(=O)Nc1cccc(C(=O)Nc2nc(C)cs2)c1 -16.1%
